These results are taken from ChEMBL document CHEMBL2218924, “A broad activity screen in support of a chemogenomic map for kinase signalling research and drug discovery” (Biochem J, 2013).

Sequence of Ribosomal protein S6 kinase alpha-3 (Homo sapiens) (P51812 whole entry): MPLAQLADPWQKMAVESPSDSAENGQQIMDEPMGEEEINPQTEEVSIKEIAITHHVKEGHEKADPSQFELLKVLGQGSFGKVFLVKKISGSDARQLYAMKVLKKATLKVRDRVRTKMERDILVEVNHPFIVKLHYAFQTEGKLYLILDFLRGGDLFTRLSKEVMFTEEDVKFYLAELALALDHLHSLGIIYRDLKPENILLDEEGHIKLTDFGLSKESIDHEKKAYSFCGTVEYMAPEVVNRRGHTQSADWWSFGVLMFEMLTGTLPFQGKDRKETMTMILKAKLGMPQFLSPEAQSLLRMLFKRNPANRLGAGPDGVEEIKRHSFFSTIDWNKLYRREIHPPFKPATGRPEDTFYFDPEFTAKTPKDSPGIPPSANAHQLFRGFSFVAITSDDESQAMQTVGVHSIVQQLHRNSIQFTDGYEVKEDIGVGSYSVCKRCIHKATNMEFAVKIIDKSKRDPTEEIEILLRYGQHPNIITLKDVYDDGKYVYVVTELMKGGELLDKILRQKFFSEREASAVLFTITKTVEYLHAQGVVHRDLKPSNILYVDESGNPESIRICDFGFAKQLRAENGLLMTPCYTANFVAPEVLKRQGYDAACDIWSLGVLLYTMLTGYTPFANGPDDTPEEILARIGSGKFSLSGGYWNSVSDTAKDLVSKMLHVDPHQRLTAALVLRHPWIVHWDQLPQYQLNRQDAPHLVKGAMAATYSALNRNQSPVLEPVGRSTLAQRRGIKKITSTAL

The first test deals with Ribosomal protein S6 kinase alpha-1 (Homo sapiens) (UniProt Q15418). Particulars: at 10 µM.
Sequence of Ribosomal protein S6 kinase alpha-1 (Homo sapiens) (Q15418 whole entry): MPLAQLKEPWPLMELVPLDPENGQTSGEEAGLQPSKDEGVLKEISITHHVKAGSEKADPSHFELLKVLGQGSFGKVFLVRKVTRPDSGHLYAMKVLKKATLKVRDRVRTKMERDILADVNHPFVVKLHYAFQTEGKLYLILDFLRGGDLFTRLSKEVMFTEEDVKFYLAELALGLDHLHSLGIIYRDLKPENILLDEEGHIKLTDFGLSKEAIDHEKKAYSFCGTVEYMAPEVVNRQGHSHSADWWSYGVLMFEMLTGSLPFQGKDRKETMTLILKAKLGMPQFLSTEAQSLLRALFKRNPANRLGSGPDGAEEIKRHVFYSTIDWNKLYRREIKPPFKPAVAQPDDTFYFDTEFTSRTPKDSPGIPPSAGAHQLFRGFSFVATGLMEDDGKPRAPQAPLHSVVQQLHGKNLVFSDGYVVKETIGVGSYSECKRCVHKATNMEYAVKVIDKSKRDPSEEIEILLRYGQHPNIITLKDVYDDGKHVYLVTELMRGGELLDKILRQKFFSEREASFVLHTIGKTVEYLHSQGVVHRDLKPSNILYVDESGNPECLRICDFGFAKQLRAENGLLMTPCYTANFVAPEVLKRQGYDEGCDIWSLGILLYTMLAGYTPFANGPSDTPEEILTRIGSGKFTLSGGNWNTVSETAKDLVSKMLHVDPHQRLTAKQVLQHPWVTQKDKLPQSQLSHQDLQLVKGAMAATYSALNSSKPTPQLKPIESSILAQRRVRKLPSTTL
As to `CNc1cc2c(Nc3cccc(Br)c3)ncnc2cn1`, the residual activity was 59%.
As to `O=C(Nc1cccc(Nc2cc(Nc3cccc(C(F)(F)F)c3)ncn2)c1)C1CC1`, the residual activity came to 79%.
For the compound `Cc1nc(-c2ccccc2)c(-c2ccncc2)o1`, the residual activity worked out at 97%.
Take `c1ccc(-c2n[nH]c3c2oc2ccccc23)cc1`: the residual activity was 58%.

A further test has as its target Ribosomal protein S6 kinase alpha-3 (Homo sapiens) (UniProt P51812). Particulars: at 1 µM.
`O=C1NC(=O)/C(=C\c2ccc3nccnc3c2)S1`: the residual activity was found to be 61%.
As for `Cc1nc2cc3nc(-c4cccs4)cnc3cc2n1C`, the residual activity is 102%.
The same measure, in the same setting: next, `c1ccc2c(-c3ccncc3)c[nH]c2c1`: 72%.
With `COc1cc2ncnc(Nc3ccc(O)c(Br)c3)c2cc1OC`, the residual activity was 39%.
For `CCC(=O)Nc1ccc2ncnc(Nc3cccc(Br)c3)c2c1`, the residual activity was 120%.
Still for that read-out and setting: next, `Cn1cnc2cc3c(Nc4cccc(Br)c4)ncnc3cc21`: 108%; `Cc1cc(Nc2nc(-c3ccccc3)nc3ccccc23)n[nH]1`: 58%; `O=C1Nc2cc(Br)ccc2/C1=C1/Nc2ccccc2/C1=N\O`: 24%.
For the compound `CCN(CC)CCCCN1c2ccccc2Oc2ccc(Cl)cc21`, the residual activity turned out to be 67%.
In the case of `Cn1nc2c3c(cccc31)C(=O)c1ccccc1-2`, the residual activity turned out to be 58%.
For `COc1cc2ncnc(Nc3ccc(NC(=O)c4ccccc4)cc3)c2cc1OC`, the residual activity is 67%.
On to `Nc1nc(Nc2ccc(S(N)(=O)=O)cc2)nn1C(=S)Nc1c(F)cccc1F`, for which the residual activity came to 0%.
Regarding `Cc1cccc(-c2[nH]c(C(C)(C)C)nc2-c2ccc3c(c2)OCO3)n1`, the residual activity came to 67%.
On the same count and under the same terms, next, `N#CC(C#N)=C(N)/C(C#N)=C/c1ccc(O)cc1`: 49%.
Consider `COc1cc2ncc(-c3ccccc3)nc2cc1OC`, for which the residual activity amounted to 54%.
The same measure, in the same setting: next, `Cc1cncc2cccc(S(=O)(=O)N3CCCN(C(=O)CN)C[C@H]3C)c12`: 60%; `CC(=O)c1ccc(N2CCOCC2)cc1O`: 64%; `COc1ccc(C(=O)Nc2sc3c(c2C(N)=O)CCCC3)cc1OC`: 111%.
With `CCN(CC)C(=O)c1ccc(Nc2nc(OCC3CCCCC3)c3nc[nH]c3n2)cc1`, the residual activity came to 30%.
Take `Cc1ccc(NC2=CC(=O)c3sc(C)nc3C2=O)cc1`: the residual activity is 117%.
For `COc1cc2ncnc(N3CCN(C(=O)Nc4ccc(Oc5ccccc5)cc4)CC3)c2cc1OC`, the residual activity was 56%.
Still for that read-out and setting: for `Nc1n[nH]c2nnc(-c3c(-c4ccccc4)nn4ccccc34)cc12` the value was 111%; for `O=C1Nc2ccccc2/C1=C1/Nc2ccccc2/C1=N\OCCC(O)CO` (stereo not given), 15%.
Regarding `Ic1cccc(CSc2nnc(-c3ccncc3)o2)c1`, the residual activity was determined as 39%.
In the case of `O=c1cc(-c2cccc3c2Sc2ccccc2S3)oc(N2CCOCC2)c1`, the residual activity amounted to 106%.
`COc1ccc(CNc2nc(N(CCO)CCO)nc3c2ncn3C(C)C)cc1`: the residual activity was determined as 31%.
In the case of `COc1cccc(-c2cc(=O)c3ccccc3o2)c1N`, the residual activity is 118%.
As for `NC(=O)c1ccc2[nH]c(-c3ccc(Oc4ccc(Cl)cc4)cc3)nc2c1`, the residual activity turned out to be 30%.
Turning to `CNc1cc2c(Nc3cccc(Br)c3)ncnc2cn1`, the residual activity came to 110%.
Take `c1ccc(-c2n[nH]cc2-c2ccnc3ccccc23)nc1`: the residual activity was determined as 60%.
Still for that read-out and setting: for `O=C(Nc1cccc(Nc2cc(Nc3cccc(C(F)(F)F)c3)ncn2)c1)C1CC1` the value was 106%; for `Cc1nc(-c2ccccc2)c(-c2ccncc2)o1`, 60%; for `c1ccc(-c2n[nH]c3c2oc2ccccc23)cc1`, 66%.

The target is the same in the next test. The conditions noted are these: at 10 µM.
With `O=C1NC(=O)/C(=C\c2ccc3nccnc3c2)S1`, the residual activity is 35%.
On to `Cc1nc2cc3nc(-c4cccs4)cnc3cc2n1C`, for which the residual activity worked out at 75%.
Turning to `c1ccc2c(-c3ccncc3)c[nH]c2c1`, the residual activity came to 43%.
Take `COc1cc2ncnc(Nc3ccc(O)c(Br)c3)c2cc1OC`: the residual activity was 12%.
With `CCC(=O)Nc1ccc2ncnc(Nc3cccc(Br)c3)c2c1`, the residual activity worked out at 91%.
Take `Cn1cnc2cc3c(Nc4cccc(Br)c4)ncnc3cc21`: the residual activity turned out to be 93%.
Turning to `Cc1cc(Nc2nc(-c3ccccc3)nc3ccccc23)n[nH]1`, the residual activity was found to be 11%.
Regarding `O=C1Nc2cc(Br)ccc2/C1=C1/Nc2ccccc2/C1=N\O`, the residual activity amounted to 6%.
Still for that read-out and setting: for `CCN(CC)CCCCN1c2ccccc2Oc2ccc(Cl)cc21` the value was 64%; for `Cn1nc2c3c(cccc31)C(=O)c1ccccc1-2`, 42%; for `COc1cc2ncnc(Nc3ccc(NC(=O)c4ccccc4)cc3)c2cc1OC`, 40%.
`Nc1nc(Nc2ccc(S(N)(=O)=O)cc2)nn1C(=S)Nc1c(F)cccc1F`: the residual activity was -1%.
`Cc1cccc(-c2[nH]c(C(C)(C)C)nc2-c2ccc3c(c2)OCO3)n1`: the residual activity came out at 47%.
As for `N#CC(C#N)=C(N)/C(C#N)=C/c1ccc(O)cc1`, the residual activity was found to be 27%.
For the compound `COc1cc2ncc(-c3ccccc3)nc2cc1OC`, the residual activity is 25%.
Consider `Cc1cncc2cccc(S(=O)(=O)N3CCCN(C(=O)CN)C[C@H]3C)c12`, for which the residual activity worked out at 23%.
On the same count and under the same terms, for `CC(=O)c1ccc(N2CCOCC2)cc1O` the value was 56%.
`COc1ccc(C(=O)Nc2sc3c(c2C(N)=O)CCCC3)cc1OC`: the residual activity was 93%.
Same read-out and setting: next, `CCN(CC)C(=O)c1ccc(Nc2nc(OCC3CCCCC3)c3nc[nH]c3n2)cc1`: 1%; `Cc1ccc(NC2=CC(=O)c3sc(C)nc3C2=O)cc1`: 123%; `COc1cc2ncnc(N3CCN(C(=O)Nc4ccc(Oc5ccccc5)cc4)CC3)c2cc1OC`: 65%.
For `Nc1n[nH]c2nnc(-c3c(-c4ccccc4)nn4ccccc34)cc12`, the residual activity was 96%.
`O=C1Nc2ccccc2/C1=C1/Nc2ccccc2/C1=N\OCCC(O)CO` (stereo not given): the residual activity was determined as 1%.
Consider `Ic1cccc(CSc2nnc(-c3ccncc3)o2)c1`, for which the residual activity worked out at 28%.
The same measure, in the same setting: for `O=c1cc(-c2cccc3c2Sc2ccccc2S3)oc(N2CCOCC2)c1` the value was 93%; for `COc1ccc(CNc2nc(N(CCO)CCO)nc3c2ncn3C(C)C)cc1`, 22%.
Take `COc1cccc(-c2cc(=O)c3ccccc3o2)c1N`: the residual activity is 106%.
Regarding `NC(=O)c1ccc2[nH]c(-c3ccc(Oc4ccc(Cl)cc4)cc3)nc2c1`, the residual activity came to 11%.
For `CNc1cc2c(Nc3cccc(Br)c3)ncnc2cn1`, the residual activity came to 71%.
On to `c1ccc(-c2n[nH]cc2-c2ccnc3ccccc23)nc1`, for which the residual activity amounted to 62%.
As to `O=C(Nc1cccc(Nc2cc(Nc3cccc(C(F)(F)F)c3)ncn2)c1)C1CC1`, the residual activity turned out to be 66%.
`Cc1nc(-c2ccccc2)c(-c2ccncc2)o1`: the residual activity stood at 64%.
Still for that read-out and setting: for `c1ccc(-c2n[nH]c3c2oc2ccccc23)cc1` the value was 44%.

What is called residual activity is the signal under treatment as a percentage of the control signal.
